Screens from PubChem.
A selection: hits, their analogues and other compounds. The true share with any hit is near 11%.
ALDH1A1 inh – inhibitors of human aldehyde dehydrogenase 1A1 | P00352 | Purified ALDH1A1, NADH fluorescence, propionaldehyde substrate | Potency, µM (series often up to 75.3 µM), without a hit: at the highest dose activity, negative = inhibition, most hits filed as inhibitors | actives 7.3% (n = 220,000) | AID 1030;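 also: potency is read from the fitted curve at half-maximal effect; plate controls were no enzyme wells and a reference inhibitor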
PNC assembly inh – perinucleolar compartment assembly inhibition | PC3M PTB-GFP, PNC prevalence imaging, 16 h; stronger effect = lower value | activity change (PNC), negative = inhibition, % at 10 µM | actives 3.1% (n = 140,000) | AID 2417;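 active = readout at or below -70, meaning at least 70% loss of cells showing the perinucleolar compartment, a nuclear body marking cancer cells; inconclusive = readout between -30 and a set limit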;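 also: plate controls were DMSO wells for no effect and camptothecin positive control wells for full effect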
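Read-out is percentage of cells bearing a perinucleolar compartment, from automated 20x imaging of fixed, Hoechst-stained PC3M PTB-GFP cells. Cells were seeded 4 h, then exposed 16 h to compound (23 nl of library stock) in duplicate plates.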
HPGD inh – inhibitors of human 15-hydroxyprostaglandin dehydrogenase (HPGD). AID 894. actives 4.3% (n = 150,000). purified HPGD, NADH fluorescence kinetic, PGE2 substrate. P15428. Potency, µM, for inactives: at the top dose activity change, negative = inhibition, hits mostly inhibitors; also: potency is read from the fitted curve at half-maximal effect
Target sequence (P15428 whole entry, looked up): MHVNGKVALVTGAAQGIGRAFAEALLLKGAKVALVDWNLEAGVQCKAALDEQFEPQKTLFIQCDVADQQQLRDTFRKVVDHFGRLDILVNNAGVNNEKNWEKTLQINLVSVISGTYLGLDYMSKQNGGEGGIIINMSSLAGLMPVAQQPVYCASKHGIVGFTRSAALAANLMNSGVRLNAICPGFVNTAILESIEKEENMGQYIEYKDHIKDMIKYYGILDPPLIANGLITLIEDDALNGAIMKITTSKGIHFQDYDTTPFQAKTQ
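NADH formation kinetics: reaction with 30 uM PGE2 and 1 mM NAD+ (final), 20 nM enzyme, Tris-HCl pH 8 with Tween 20, after 15 min compound preincubation at room temperature. Fluorescence change, last versus first of five reads.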
Active calls of the source: *; [ ] = dose if it differs, or a comment. Unless noted, calls follow the shape of the dose curve; as a rule, active = well fitted inhibition curve with a large enough effect (not every such curve was filed as active); inconclusive = small, poorly fitted or top-dose-only effect, or another doubt; inactive = no such curve, though single readings can be large or run the other way. Unless noted, % is scaled to controls: 0 for no effect and ±100 for the full control effect.

What do the screens show for `O=C(NC1CC1)C1=C[C@@H](c2ccc3c(c2)OCO3)C[C@@H](OCc2ccc(CO)cc2)O1`?
ALDH1A1 inh: 4%

How did CCCc1cc(C(=O)Nc2cccc(Cl)c2)no1 do in these assays?
ALDH1A1 inh: 11%; PNC assembly inh: -26; HPGD inh: -18%

How did Cc1ccc(/C=C2/NC(=O)N(Cc3ccc(Br)cc3)C2=O)o1 do in these assays?
ALDH1A1 inh: 13µM*; PNC assembly inh: -25; HPGD inh: inconclusive

Results for Nc1nc(SCc2ccc([N+](=O)[O-])cc2)c2ncn([C@@H]3O[C@H](CO)[C@H](O)[C@H]3O)c2n1 ?
ALDH1A1 inh: -13%; HPGD inh: 25µM*

What do the screens show for `Fc1ccc(Nc2ccnc(Nc3ccc(F)cc3)n2)cc1`?
ALDH1A1 inh: 7%; PNC assembly inh: 5; HPGD inh: -24%

Results for O=C(CCN1C(=O)c2ccc([N+](=O)[O-])cc2C1=O)Nc1cccc(O)c1 ?
ALDH1A1 inh: 13%; PNC assembly inh: inconclusive; HPGD inh: -4%

How did CCCCN1CNC(=S)N(Cc2ccccc2)C1 do in these assays?
ALDH1A1 inh: 0%; PNC assembly inh: -27; HPGD inh: -16%

How did O=C(Nc1ccc(OC(=O)c2cccnc2)cc1)c1cccnc1 do in these assays?
ALDH1A1 inh: 12%; PNC assembly inh: 61; HPGD inh: -4%

What do the screens show for `CC1=CN2C(=N)/C(=C\c3cn(CCCOc4ccccc4)c4ccccc34)C(=O)N=C2S1`?
ALDH1A1 inh: -7%; PNC assembly inh: inconclusive; HPGD inh: -16%

Results for C=CCNc1nc(-c2ccc([N+](=O)[O-])cc2)cs1 ?
ALDH1A1 inh: 4%; PNC assembly inh: -114*; HPGD inh: -10%

What do the screens show for `Cc1ccc(S(=O)(=O)N/N=C/c2ccc(OCC(=O)Nc3ccccc3Cl)cc2)cc1`?
ALDH1A1 inh: -14%; PNC assembly inh: 15; HPGD inh: 14µM*

How did COc1ccc(S(=O)(=O)N2CCN(CCC(=O)Nc3ccccc3F)CC2)cc1 do in these assays?
ALDH1A1 inh: 1.1µM*; PNC assembly inh: -8; HPGD inh: -11%

Results for CN(Cc1cc2ccccc2[nH]c1=O)S(C)(=O)=O ?
ALDH1A1 inh: 5%; PNC assembly inh: 32; HPGD inh: -14%

How did O=C(Nc1ccc2c(c1)OCCO2)N1CCOCC1 do in these assays?
ALDH1A1 inh: -3%

What do the screens show for `Cc1cccc(C(=O)N2CCN(c3ccc([N+](=O)[O-])c(N4CCOCC4)c3)CC2)c1`?
ALDH1A1 inh: 5µM*; PNC assembly inh: 32; HPGD inh: -16%

Results for O=C(Nc1ccccc1)N1CCCC2(CCNCC2)C1 ?
ALDH1A1 inh: 15%; HPGD inh: -6%

What do the screens show for `CS(=O)(=O)N1CCN(C(=S)NCc2ccc(F)cc2)CC1`?
ALDH1A1 inh: 17%; PNC assembly inh: -16; HPGD inh: 0%

How did Cc1n[nH]c(=S)n1/N=C/c1ccc(OCc2ccc(Cl)cc2)cc1 do in these assays?
ALDH1A1 inh: 0%; PNC assembly inh: 17; HPGD inh: 7.9µM*

How did O=C(c1cc2ccccc2oc1=O)N(c1ccccc1)C1C=CS(=O)(=O)C1 (stereo not drawn) do in these assays?
ALDH1A1 inh: 6%; PNC assembly inh: -24; HPGD inh: -14%

Results for COc1cc(-c2nnc(SCC(=O)N(C)C3CCS(=O)(=O)C3)o2)cc(OC)c1OC (stereo not drawn) ?
ALDH1A1 inh: -1%

How did Cc1onc(C(=O)NN)c1C(=O)Nc1ncc(C(F)(F)F)cc1Cl do in these assays?
ALDH1A1 inh: -3%

What do the screens show for `C1=C(c2ccc(-c3ccccc3)cc2)Nc2ncnn2C1c1ccco1` (stereo not drawn)?
ALDH1A1 inh: inconclusive; PNC assembly inh: -17; HPGD inh: -24%

Results for CCOC(=O)c1ccc[n+](CC(=O)Nc2cc(C(F)(F)F)ccc2Cl)c1 ?
ALDH1A1 inh: -13%

How did CCCCOc1ccc(C(=O)N2CCCC2)cc1 do in these assays?
ALDH1A1 inh: inconclusive; PNC assembly inh: -12; HPGD inh: 2.2µM*

How did O=C(NC(=S)Nc1ccccc1N1CCOCC1)c1sc2ccccc2c1Cl do in these assays?
ALDH1A1 inh: inconclusive; PNC assembly inh: -27; HPGD inh: -15%

How did COC(C(=O)NC1CC1)c1ccccc1 (stereo not drawn) do in these assays?
ALDH1A1 inh: 10%; PNC assembly inh: -114*; HPGD inh: -2%

How did CNc1ccc(S(=O)(=O)NCC(=O)OCC(=O)Nc2cccc(Cl)c2Cl)cc1[N+](=O)[O-] do in these assays?
ALDH1A1 inh: inconclusive; PNC assembly inh: 0; HPGD inh: -16%

Results for CN(C)CC(O)COc1cc2ccccc2cc1C(=O)N1CCCCC1 (stereo not drawn) ?
ALDH1A1 inh: -1%; PNC assembly inh: 8; HPGD inh: 28µM*

What do the screens show for `CCOc1ccccc1NC(=O)COC(=O)CN(C)S(=O)(=O)c1ccc(C)cc1`?
ALDH1A1 inh: 4%; PNC assembly inh: 0; HPGD inh: -17%
